Compounds with a hit are over-represented: about 2.4% of the library has one in this group of screens.
POLI inh – DNA polymerase iota (human) inhibition; AID 588590; Potency, µM (top dose mostly 115 µM), inactives show top-dose activity, negative = inhibition, most hits filed as inhibitors; Q9UNA4; Pol iota fluorescent replication assay, 10 min; 390,000 compounds, 1% hits
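Fluorescent replication assay read twice, at 0 min and 10 min after adding 50 nM (final) substrate. Enzyme (10 nM) and compounds were first incubated 15 min at room temperature; enzyme-free buffer wells were negative controls.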
Pol eta inh – DNA polymerase eta (human) inhibition. recombinant Pol eta, fluorescent DNA replication assay. Potency, µM (top dose mostly 114 µM), inactives show at the top dose activity change, negative = inhibition, most hits filed as inhibitors. 390,000 compounds, 1.2% hits. AID 588591; also: % is scaled to controls: 0 for no effect and ±100 for the full control effect
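Fluorescent replication assay: 50 nM final substrate added after a 15 min room-temperature compound preincubation with 10 nM enzyme. Signal taken at 0 min and again at 10 min.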
Pol kappa inh – DNA polymerase kappa (human) inhibition; 400,000 compounds, 0.53% hits; Potency, µM (titrated, usually from 107 µM), for the others: top-dose activity, negative = inhibition, usual class: inhibitors; AID 588579; purified Pol kappa, fluorescent DNA synthesis assay, 10 min; also: % is scaled to controls: 0 for no effect and ±100 for the full control effect
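First, compounds were pin-transferred onto 10 nM Pol kappa. After 15 min at room temperature, substrate was added to 50 nM final. Fluorescence was then measured kinetically at 0 and 10 min.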
WRN inhibitor – blocks human WRN helicase. Q14191. WRN helicase unwinding, fluorescent forked duplex, kinetic. Potency, µM (highest dose often 114 µM), for the others: at the highest dose activity change, negative = inhibition, actives largely listed as inhibitors. 360,000 compounds, 0.46% hits. AID 651768; also: % is scaled to controls: 0 for no effect and ±100 for the full control effect; nearly all actives have a fitted effect of over 55% in size
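Enzyme (20 nM final) and test compound sit together 15 min at room temperature before substrate addition. Substrate is a single-forked duplex oligonucleotide (100 nM) labelled with fluorophore and quencher, with 2 mM ATP; helicase unwinding raises red fluorescence, read kinetically.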
POLB inh – inhibitors of human DNA polymerase beta; P06746; Pol beta primer extension/strand displacement, fluorescence kinetic; Potency, µM (series often up to 114 µM), for inactives: at the top dose activity change, negative = inhibition, usual class: inhibitors; 340,000 compounds, 1.3% hits; AID 485314; also: % is scaled to controls: 0 for no effect and ±100 for the full control effect
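Curves were derived by four-parameter Hill fits of normalized qHTS data. The kinetic fluorescent primer-extension read was taken at 0 and 10 min after 50 nM substrate, following a 15 min room-temperature preincubation of 10 nM enzyme with compounds.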
FEN1 inh – human FEN1 inhibition | Recombinant FEN1 flap cleavage, fluorescence, 15 min | Potency, µM (doses to about 114 µM), for inactives: at the highest dose activity change, negative = inhibition, most hits filed as inhibitors | 390,000 compounds, 0.35% hits; also: % is scaled to controls: 0 for no effect and ±100 for the full control effect; nearly all actives have a fitted effect of over 65% in size
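Enzyme 10 nM, 15 min RT preincubation with compound; start with substrate 50 nM final; reads at 0 and 15 min; qHTS titration, four-parameter Hill fit.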
An asterisk follows results filed as active; [ ] = dose if it differs, or a comment. Calls follow the shape of the dose curve; as a rule, active = well fitted curve in the direction sought with a large enough effect; inconclusive = small, poorly fitted or top-dose-only effect, or another doubt; inactive = no such curve, though single readings can be large; an effect the other way counts as inactive or inconclusive. Potency is read from the fitted curve at half-maximal effect.

What do the screens show for `C=CCn1c(SCC(=O)Nc2ccc(C(=O)O)cc2)nc2scc(-c3ccccc3)c2c1=O`?
POLI inh: -18%; Pol eta inh: -15%; Pol kappa inh: -8%; WRN inhibitor: -16%; FEN1 inh: 1%

Results for COCCNC(=O)COc1ccc(OCCNC[C@H](O)COc2ccccc2)cc1 ?
Pol kappa inh: 6%[19.4 µM]

How did Cc1ccc(C=C2C(=O)c3ccccc3C2=O)s1 do in these assays?
POLI inh: 25µM*; Pol eta inh: inconclusive; Pol kappa inh: -16%; WRN inhibitor: inconclusive; POLB inh: -1%; FEN1 inh: -11%

Results for CCOc1ccc(CCNC(=O)c2nc(-c3cccc(F)c3)n3c2CCCCC3)cc1OCC ?
POLI inh: inconclusive; Pol eta inh: -21%; Pol kappa inh: 89µM*; POLB inh: 4%; FEN1 inh: -12%

How did Cc1nn(CC(=O)NCCCc2ccccc2)c(=O)c2cccn12 do in these assays?
POLI inh: 12%; Pol eta inh: -9%; Pol kappa inh: 5%; WRN inhibitor: 0%; POLB inh: 4%; FEN1 inh: 20%

What do the screens show for `CCNc1ccc(Br)cc(C(=O)/C=C/c2ccc(Cl)cc2Cl)c1=O`?
POLI inh: 8.9µM*; Pol eta inh: 14µM*; Pol kappa inh: inconclusive; WRN inhibitor: inconclusive; POLB inh: 13µM*; FEN1 inh: inconclusive

Results for Oc1ccc(Cl)cc1C1C=C(c2ccc3c(c2)OCO3)NC(c2ccc(Cl)cc2)N1 (stereo unspecified) ?
POLI inh: inconclusive; Pol kappa inh: 0%; FEN1 inh: -18%

What do the screens show for `CC(C)n1c(SCC(=O)c2ccc(F)cc2)nc2c(sc3ccccc32)c1=O`?
POLI inh: 6%; Pol eta inh: -8%; Pol kappa inh: -5%[60.1 µM]; POLB inh: 1%; FEN1 inh: -26%

Results for Cc1cc(/C=C(\C#N)c2nc3ccccc3[nH]2)c(C)n1C ?
POLI inh: inconclusive; Pol eta inh: inconclusive; Pol kappa inh: -15%; WRN inhibitor: -22%; POLB inh: 40µM*; FEN1 inh: -1%

What do the screens show for `Cc1ccc(S(=O)(=O)Nc2nc3n(n2)C(c2ccc(Cl)cc2)C=C(c2ccccc2)N3)cc1` (stereo unspecified)?
POLI inh: -7%; Pol eta inh: 89µM*; Pol kappa inh: 4%; POLB inh: -1%; FEN1 inh: -2%

How did O=C(O)CN1C(=O)S/C(=C\c2ccc3c(c2)OCO3)C1=O do in these assays?
POLI inh: 43%; Pol eta inh: -22%; Pol kappa inh: 4%; WRN inhibitor: 5%; FEN1 inh: -1%

Results for C/C(=N\NC(=O)Cc1cc(=O)[nH][nH]1)c1cccc([N+](=O)[O-])c1 ?
POLI inh: 7.1µM*; Pol eta inh: -16%; Pol kappa inh: 7%[60.1 µM]; WRN inhibitor: 6%; POLB inh: -13%; FEN1 inh: -1%

Results for O=c1c2c([N+](=O)[O-])cc([N+](=O)[O-])cc2sn1Cc1ccccc1 ?
POLI inh: 59%; Pol eta inh: -19%; Pol kappa inh: 7%; WRN inhibitor: 20µM*; POLB inh: 21%; FEN1 inh: inconclusive

How did O=C1NC(=S)S/C1=C1\Sc2ccccc2N1CCCS(=O)(=O)O do in these assays?
POLI inh: inconclusive; Pol eta inh: inconclusive; Pol kappa inh: -3%; WRN inhibitor: -5%; POLB inh: -1%; FEN1 inh: 2%

Results for COc1ccccc1C=C1SC(=S)NC1=O ?
POLI inh: inconclusive; Pol eta inh: inconclusive; Pol kappa inh: -28%; WRN inhibitor: -23%; FEN1 inh: -3%

Results for CCCC(=O)OCCNc1cc(Sc2nc3ccccc3[nH]2)c2nonc2c1[N+](=O)[O-] ?
POLI inh: inconclusive; Pol eta inh: inconclusive; Pol kappa inh: -13%; WRN inhibitor: 40µM*; POLB inh: 6%; FEN1 inh: inconclusive

Compound activity (PubChem BioAssay)
